# Bioassay records as filed in PubChem BioAssay.
# PTAP-TSG101 blk – blocks PTAP binding to human TSG101, validation | Q99816 | Fluorescence polarization, FITC-PTAP peptide/Tsg101, 20 min | Potency, µM (doses to about 115 µM), most hits filed as inhibitors | 44,000 tested, under 10 active | AID 1347069; further: potency means the concentration at half of the fitted maximal effect; 0% is about no effect
#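 FITC-labeled PTAP peptide (50 nM final) binding to Tsg101 binding domain (10 uM final) read by fluorescence polarization after 20 min at r.t. in HEPES pH 7.5 buffer. Actives by CRC class, <25 µM.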
# GPR32 ag – GPR32 (DRV1) agonism, beta-arrestin recruitment; O75388; CHO-K1 GPR32 beta-arrestin PathHunter luminescence, 90 min; zero percent set by DMSO-only wells; activation, % at 76.9 µM; AID 1346428; 48,000 tested, 2.5% active;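 active means activation of at least 60% and not above a set upper limit, about 1 call in 100 departs from these limits; inconclusive means activation of 40% to 60%, or above that upper limit; inactive means activation under 40%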; further: 0% is about no effect
#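 Agonism was scored by beta-Gal fragment complementation (chemiluminescent read, 1 h detection at ambient temperature) reporting beta-arrestin binding to GPR32 in engineered CHO-K1 cells. Compound treatment lasted 90 min at 37 C, normalized to a DMSO basal control.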
# FH mod – Identification of activators of human fumarate hydratase by quantitative high-throughput screening; Fumarate hydratase, mitochondrial (Homo sapiens), P07954; FH coupled MDH/diaphorase resazurin fluorescence, 15 min; Potency, µM (doses to about 79.9 µM), for inactives: at the highest dose activity change, negative = inhibition, actives largely listed as inhibitors; 54,000 tested, 0.22% active; AID 1347055, 2019; further: potency means the concentration at half of the fitted maximal effect; on the % scale 0 is the no-effect control and ±100 the full control effect; the screen sought activators but most active calls are inhibition curves; nearly all actives have a fitted effect of over 45% in size
# Target sequence (P07954 whole entry, looked up): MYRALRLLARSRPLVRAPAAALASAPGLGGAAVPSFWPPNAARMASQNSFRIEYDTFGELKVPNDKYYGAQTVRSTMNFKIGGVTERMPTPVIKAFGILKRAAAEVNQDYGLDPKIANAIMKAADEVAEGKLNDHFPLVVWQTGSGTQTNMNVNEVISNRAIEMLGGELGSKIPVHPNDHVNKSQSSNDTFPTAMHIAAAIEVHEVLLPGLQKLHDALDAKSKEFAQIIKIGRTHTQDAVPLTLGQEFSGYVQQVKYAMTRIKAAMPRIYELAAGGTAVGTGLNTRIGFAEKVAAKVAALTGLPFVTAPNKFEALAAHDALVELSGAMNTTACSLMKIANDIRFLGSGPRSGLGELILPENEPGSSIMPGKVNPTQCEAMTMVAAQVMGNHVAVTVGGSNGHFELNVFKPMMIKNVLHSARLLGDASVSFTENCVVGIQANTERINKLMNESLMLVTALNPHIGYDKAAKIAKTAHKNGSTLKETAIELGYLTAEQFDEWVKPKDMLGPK
# GALK inhibitor – inhibitors of human galactokinase (GALK) | P51570 | recombinant GALK, Kinase-Glo ATP luminescence, 1 h | Potency, µM (titrated, usually from 57.5 µM), without a hit: at the top dose activity, negative = inhibition, hits mostly inhibitors | 44,000 tested, under 10 active | AID 1347072;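 further: plate controls were full GALK reaction for no effect and reaction lacking GALK for full effect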
#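 5 nM GALK; 35 uM ATP; 100 uM D-galactose; 20 mM HEPES pH 8.0, 5 mM MgCl2, 60 mM NaCl, 1 mM DTT, 0.01% BSA; 1 h RT; Kinase-Glo Plus luminescence.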
# GALC G270D act – galactocerebrosidase G270D activity enhancement, cell-based; Potency, µM (series often up to 57.5 µM), usual class: activators; 45,000 tested, 0.1% active; P54803; AID 1159614; 145M-Twi-hGALC-G270D cells (Twitcher mouse brain line with human GALC G270D), HMU-beta-Gal fluorescence, 48 h; further: potency means the concentration at half of the fitted maximal effect; 0% is about no effect; nearly all actives have a fitted effect of over 65% in size
#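 Live 145M-Twi cells (Twitcher mouse brain-derived, GALC-null) stably expressing human GALC-G270D, with a wild-type GALC line, were compound-treated. Residual GALC activity was then read as fluorescence from 0.1 mM final HMU-β-gal at pH 5.2; higher signal means activation.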
# B2AR arrestin ag – beta-arrestin recruitment by human beta2-adrenergic receptor ligands; P07550; HTLA Tango cells, beta-arrestin recruitment, luciferase luminescence, 18 h; 44,000 tested, under 10 active; AID 1347077; Potency, µM (top dose mostly 46.1 µM), actives largely listed as activators;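 further: potency means the concentration at half of the fitted maximal effect; 0% = DMSO and full agonism = EC100 isoproterenol or metaproterenol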
#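 Tango cells expressing recombinant beta2-AR and beta-arrestin were treated with compounds (up to 46 microM titration) in DMEM with 1% FBS for 18 hr at 37 degrees C. Beta-arrestin recruitment drove tTA-dependent luciferase, read by luminescence; curves were fitted and classed.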
# The depositor's hits bear a star; i = inactive; u = inconclusive; x = not tested or not shown; [ ] = another dose, or the depositor's remark. Only some compounds are listed: those with a hit (about 2.6% of all), similar ones and a draw of the others. Unless noted, the call rests on the fitted dose curve; in most records, active means well fitted curve in the direction sought with a large enough effect; inconclusive means small, poorly fitted or top-dose-only effect, or another doubt; inactive means no such curve, though single readings can be large; an effect the other way counts as inactive or inconclusive.
SMILES,PTAP-TSG101 blk,GPR32 ag,FH mod,GALK inhibitor,GALC G270D act,B2AR arrestin ag
CC1CCN(C(=O)c2cc(-c3cccc(Cl)c3)on2)CC1,i,28,x,6%,x,i
COc1ccc2c(CNCCc3ccco3)c(C(=O)O)n(Cc3ccc(C)cc3)c2c1,i,89*,-15%,0%,i,i
Cc1c(Cl)cccc1NC(=O)c1cc(-c2cccs2)on1,i,91*,-2%,-1%,i,i
Cc1ccc(NC(=O)CSc2nc(-c3cccs3)nc3cc(=O)[nH]n23)cc1,i,99*,x,-6%,x,i
O=C(Nc1cccc(F)c1)c1ccc(-c2ccccc2)s1,i,68*,8%,7%,i,i
Cc1nc2scc(C)n2c(=O)c1S(=O)(=O)Nc1ccc(N2CCN(S(C)(=O)=O)CC2)cc1,i,80*,x,0%,x,i
Cc1cc(N2CCN(C)CC2)nc2ccc(NC(=O)Nc3ccc(F)cc3)cc12,i,30,1%,2%,i,i
CCCc1cc(=O)[nH]c(Nc2cccc(Cl)c2Cl)n1,i,87*,x,3%,x,i
Cc1cccc(Oc2cnc(=O)[nH]c2)c1,x,x,7%,x,x,x
COc1cc(OC)c(/C=C2/C(=O)Nc3ccccc32)c(OC)c1,x,2,-23%[53.3 µM],x,x,x
Cc1ccc(C)c(N2CCN(C(=O)C3CCCN(S(=O)(=O)c4cccc5nsnc45)C3)CC2)c1 (centres undefined),i,66*,-14%,2%,i,i
C[C@@H]1O[C@@H](O[C@@H]2[C@@H](O)[C@H](O[C@H]3[C@H](O[C@H]4CC[C@@]5(C)C(CC[C@]6(C)C5CC=C5[C@@H]7CC(C)(C)CC[C@]7(C(=O)O[C@@H]7O[C@H](CO)[C@@H](O)[C@H](O)[C@H]7O[C@@H]7O[C@@H](C)[C@H](O[C@@H]8O[C@@H](C)[C@H](O)[C@@H](O)[C@H]8O)[C@@H](O)[C@H]7O)CC[C@]56C)[C@@]4(C)CO)O[C@H](C(=O)O)[C@@H](O)[C@@H]3O)O[C@H](CO)[C@H]2O)[C@H](O)[C@H](O)[C@H]1O (some centres undefined),x,x,2%[13.5 µM],x,x,x
Cc1cc(Br)ccc1NC(=O)C(Cc1ccccc1)NS(=O)(=O)c1ccc(Br)s1 (centres undefined),i,65*,-3%,1%,i,i
COc1ccc(-c2nc3ccccc3o2)cc1NC(=O)c1cccnc1,i,86*,-6%,3%,i,i
COc1ccc(C)c2sc(NC(=O)c3ccncc3)nc12,x,x,-5%,x,x,x
O=C(NCCc1ccccc1)c1cc(Nc2ccccc2)nc2ccccc12,i,7,-25%,-2%,i,i
O=C(CN1C(=O)COc2ccc(S(=O)(=O)NC3CCCC3)cc21)Nc1ccc(Cl)cc1,i,104*,-21%,-1%,i,i
CC1Oc2cc(cnc2N)-c2c(nn(C)c2C#N)CN(C)C(=O)c2ccc(F)cc21 (centres undefined),x,x,2%,x,x,x
CC1=C(C(N)=O)C(c2cccc(O)c2)n2ncnc2N1 (centres undefined),i,61*,1%,-1%,i,i
O=C(NCCc1csc(-c2ccc(F)cc2)n1)c1c(F)cccc1Cl,i,45,-21%,2%,i,i
CCOC(=O)N1CCc2c(sc(NCc3ccc(OC)c(OC)c3OC)c2C(=O)Nc2ccc(OC)cc2OC)C1,i,86*,-15%,1%,i,i
CCC12CCCN3CCc4c(n(c5ccccc45)C(O)C1)C32 (centres undefined),x,x,-2%,x,x,x
C/C(=C/CO)CC[C@H]1[C@]2(C)C[C@H](O)CC(C)(C)[C@H]2CC[C@]1(C)O,x,x,8%[53.3 µM],x,x,x
CC(C)C[C@H](N)c1nnc(SCc2ccc(Cl)cc2Cl)o1,i,77*,-12%,8%,i,i
COc1ccc2cc(OCC3(C(=O)O)CN(C(=O)c4ccc(F)cc4)C3)ccc2c1,x,x,1%,x,x,x
SMILES,PTAP-TSG101 blk,GPR32 ag,FH mod,GALK inhibitor,GALC G270D act,B2AR arrestin ag
COc1cc(/C=C(\C#N)C(=O)c2ccc(O)c(O)c2)cc(I)c1O,x,-20,7.9µM*,x,x,x
COc1cc(NC(=O)c2ccc(C)cc2)ccc1NC(=O)c1cc2ccccc2o1,i,-3,5%,0%,i,i
COc1ccc(-c2nc(SCC(=O)c3ccc(Br)cc3)n[nH]2)cc1,i,114*,-10%,10%,i,i
CCNC(=O)Nc1ccc(Oc2ncnc(N)c2/C=N/OC)cc1Cl,x,x,11%,x,x,x
Cc1cc2c(F)c(Oc3ncnn4cc(OCC(C)OC(=O)C(C)N)c(C)c34)ccc2[nH]1 (centres undefined),x,x,-29%,x,x,x
COC1CC(=O)C23C(=O)NC(CC(C)C)C2C(C)C(C)=CC3/C=C(\C)CCC(O)C1O (centres undefined),x,x,-1%[53.3 µM],x,x,x
O=c1ccc2ccc(O)c(O)c2o1,x,12,u,x,x,x
Cc1ccc(C2NC(=O)c3n[nH]c(-c4cccs4)c32)cc1 (centres undefined),i,120*,-7%,7%,i,i
O=C(CSc1nc2cc3ccccc3cc2[nH]1)Nc1cccc(C(F)(F)F)c1,i,94*,-12%,3%,i,i
O=c1c(O)c(-c2cc(O)c(O)c(O)c2)oc2cc(O)cc(O)c12,x,3,-26%[53.3 µM],x,x,x
COc1ccc2c(c1O[C@H]1CCNC1)CCC2,x,x,0%,x,x,x
Cc1ccc(NS(=O)(=O)c2ccc3[nH]c4c(c3c2)CCCCCC4)cc1Cl,i,19,u,0%,i,i
Cc1ccccc1OCC(=O)Nc1ccc2nc(SCC(N)=O)sc2c1,i,u,-4%,0%,i,i
